Test results as given in PubChem BioAssay.
Values without a mark were called inactive. Active and inactive are the calls of the source. Cut-off read from the data, not from the text of the source, unless noted: active = inhibition above about 44%; inactive = the rest.

Key:
[1] = StAR promoter reporter inhibitors, counter-screen for LRH-1 inverse agonist project, cell-based, luminescence, high throughput (AID 651611; in the data active = inhibition above about 28%); settings: StAR promoter luciferase reporter counterscreen, at 3.6 µM, hits give high values
[2] = target: Nuclear receptor subfamily 5 group A member 2 (Homo sapiens) (UniProt O00482); assay: LRH-1 (NR5A2) inverse agonists, retest, confirmation, cell-based, luminescence (AID 651613; in the data active = inhibition above about 42%;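 note: HEK293T cells co-transfected with LRH-1 and StAR promoter luciferase reporter; 0% = vehicle wells and 100% = parental cells lacking receptor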); settings: cell-based LRH-1 luciferase reporter, inverse agonism; at 3.6 µM; hits give high values
Chain of Nuclear receptor subfamily 5 group A member 2 (Homo sapiens) (O00482 whole entry, looked up): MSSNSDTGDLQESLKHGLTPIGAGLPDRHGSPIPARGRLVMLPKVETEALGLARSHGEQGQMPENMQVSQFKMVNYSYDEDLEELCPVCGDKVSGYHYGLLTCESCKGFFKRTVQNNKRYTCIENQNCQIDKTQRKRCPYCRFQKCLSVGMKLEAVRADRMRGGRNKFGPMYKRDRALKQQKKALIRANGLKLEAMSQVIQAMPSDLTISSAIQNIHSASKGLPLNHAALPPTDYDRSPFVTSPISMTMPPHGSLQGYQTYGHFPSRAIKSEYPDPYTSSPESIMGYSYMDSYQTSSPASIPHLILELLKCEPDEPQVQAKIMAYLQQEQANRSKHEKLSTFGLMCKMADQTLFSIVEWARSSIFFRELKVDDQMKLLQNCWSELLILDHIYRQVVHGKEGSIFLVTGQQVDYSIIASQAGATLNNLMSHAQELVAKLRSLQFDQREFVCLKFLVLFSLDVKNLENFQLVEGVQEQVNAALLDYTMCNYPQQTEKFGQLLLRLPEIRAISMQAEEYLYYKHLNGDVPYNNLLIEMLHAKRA

[3] = target: Steroidogenic factor 1 (Homo sapiens) (UniProt Q13285); assay: SF1 (NR5A1) inverse agonists, counter-screen for LRH-1 inverse agonist project, cell-based, luminescence, high throughput (AID 651614); settings: cell-based SF1 luciferase reporter, at 3.6 µM, hits give high values;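 note: cells cotransfected with StAR promoter reporter and SF1 expression vector; 0% = vehicle on cells with receptor and 100% = vehicle on cells lacking receptor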
Chain of Steroidogenic factor 1 (Homo sapiens) (Q13285 whole entry, looked up, the tested form may be a part): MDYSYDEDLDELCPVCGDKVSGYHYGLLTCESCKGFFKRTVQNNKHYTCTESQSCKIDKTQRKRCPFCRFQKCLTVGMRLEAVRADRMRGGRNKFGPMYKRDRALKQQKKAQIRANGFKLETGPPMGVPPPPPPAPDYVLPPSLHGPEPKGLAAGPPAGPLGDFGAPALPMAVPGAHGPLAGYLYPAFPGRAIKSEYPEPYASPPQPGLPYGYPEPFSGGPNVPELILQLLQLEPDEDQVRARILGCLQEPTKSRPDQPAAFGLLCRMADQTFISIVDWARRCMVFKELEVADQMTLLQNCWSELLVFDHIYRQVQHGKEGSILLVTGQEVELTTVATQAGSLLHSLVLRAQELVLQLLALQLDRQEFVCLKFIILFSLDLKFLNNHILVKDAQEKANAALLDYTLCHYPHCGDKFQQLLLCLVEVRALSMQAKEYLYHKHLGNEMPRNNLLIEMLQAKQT

[4] = VP16 transactivation reporter inhibitors, counter-screen for LRH-1 inverse agonist project, cell-based, luminescence, high throughput (AID 651615; in the data active = inhibition above about 33%); settings: Gal4-VP16 luciferase reporter cells, at 3.6 µM, hits give high values

Row | Structure (SMILES) | inhibition [1] | inhibition [2] | inhibition [3] | inhibition [4]
1 | Cc1cnc(NC(=O)CCCc2nc3ccccc3s2)s1 | 45.5% (active) | 73.1% (active) | 42.5% | 29.4%
2 | COc1ccccc1NC(=O)CN1CCN(CC(=O)Nc2ccc3c(c2)OCCO3)CC1 | 6.64% | 56.8% (active) | 49.5% (active) | -7.19%
3 | CC(=O)c1ccc(NC(=S)Nc2cccc3cnccc23)cc1 | 3.88% | 5.22% | 4.69% | 7.24%
4 | CC1(C)Cc2ccccc2/C(=C/C(=O)c2ccccc2)N1 | 0.1% | 39% | 36.2% | 15.6%
5 | Cc1ccc(C(O)(C(=O)NN(C(=O)c2ccccc2)c2ccccc2)c2ccc(C)cc2)cc1 | 8.63% | 65.8% (active) | 62.9% (active) | 12.3%
6 | CCCOc1ccc2oc(=O)c3c(c2c1)CCCN3C(=O)CN1CCN(c2ncccn2)CC1 | 6.16% | 53.4% (active) | 55.7% (active) | -7.99%
7 | CCCCNC(=O)COC(=O)c1c2c(nc3ccccc13)/C(=C/c1cccs1)CC2 | 11.2% | 58% (active) | 26.4% | 37.3% (active)
8 | COc1cc2c(=O)[nH]c3cc([N+](=O)[O-])ccc3c2cc1[N+](=O)[O-] | -3.92% | 64.6% (active) | 56.6% (active) | -22.2%
9 | Cc1ccc(S(=O)(=O)Oc2ccccc2/C=N/NC(N)=S)cc1 | 42.5% (active) | 70.6% (active) | 66.8% (active) | 47.2% (active)
10 | CC(=O)Nc1cc(-c2ccc(S(C)(=O)=O)cc2)cn2c(-c3ccc(F)cc3)cnc12 | 17.4% | 53.4% (active) | 33.3% | -7.42%
11 | O=C1CCCN2N=C(SCC(=O)Nc3ccc(Br)cc3)SC2=N1 | -4.32% | 49.1% (active) | 48.8% (active) | -7.91%
12 | O=C(COc1ccc2c(-c3ccccc3)cc(=O)oc2c1)NCCCn1ccnc1 | 9.33% | 36.4% | 39% | -19.5%
13 | COc1ccc(C2=NS(=O)(=O)N(C)C(C(=O)N3CCc4ccccc4C3)=C2)cc1OC | 5.52% | 43% (active) | 46.2% (active) | 24.2%
14 | COc1ccc(Nc2nc(Nc3ccc(OC)cc3)nc(SC3=NCCS3)n2)cc1 | 19.6% | 53.3% (active) | 53.4% (active) | 4.27%
15 | O=C(N/N=C/c1ccc([N+](=O)[O-])s1)C(O)c1ccccc1 (stereo unspecified) | 25.9% | 46.7% (active) | 62.2% (active) | -11.9%
16 | CN1CCN(c2nc(-c3ccccc3O)nc3ccccc23)CC1 | 5.26% | 42% (active) | 26.3% | 39.5% (active)
17 | COc1cc(C(=O)Nc2ccccc2C2COC(=O)C2=N)cc(OC)c1OC (stereo unspecified) | 8.92% | 45.5% (active) | 45.2% (active) | -1.69%
18 | CCOc1ccc(CCNC(=O)COC(=O)c2ccc(OC)c(OC)c2OC)cc1OCC | 11.7% | 53.8% (active) | 55.5% (active) | -6.44%
19 | CCOc1ccc(NC(=O)CSc2nncc(=O)[nH]2)cc1 | 8.36% | 63% (active) | 57.7% (active) | -11.2%
20 | O=C(NNc1ccccc1)C(=O)NNS(=O)(=O)c1ccc([N+](=O)[O-])cc1 | 1.65% | 12.9% | 27.1% | 20.1%
21 | COc1ccnc(Oc2ccccc2)c1C(=O)N/C=N/OCc1ccccc1F | 12.8% | 56.9% (active) | 48.8% (active) | -12.9%
22 | CCOc1ccc(CCNC(=O)COC(=O)Cc2c[nH]c3ccccc23)cc1OCC | 9.43% | 56.5% (active) | 56.3% (active) | -0.69%
23 | O=C(c1ccc(Cl)cc1)N1CCCCC(Cl)C1=O (stereo unspecified) | 20.5% | 56.1% (active) | 57.2% (active) | 1.69%
24 | CC(C)OC(=O)C(=O)NNc1ccccc1 | 12.3% | 12.2% | 4.1% | 11.9%
25 | COc1ccc(NC(=O)CN2C(=O)NC(C)(c3ccc(C)cc3)C2=O)c([N+](=O)[O-])c1 (stereo unspecified) | 9.06% | 56.2% (active) | 55.1% (active) | -9.49%

Row | Structure (SMILES) | inhibition [1] | inhibition [2] | inhibition [3] | inhibition [4]
26 | CCCCNC(=O)COC(=O)c1c2c(nc3ccccc13)/C(=C\c1cccs1)CC2 | -10.4% | 34.9% | 12.3% | 26.5%
27 | Cc1cccc(NC(=O)CSc2nc3[nH]ncc3c(=O)[nH]2)c1C | 11.6% | 56.4% (active) | 52.2% (active) | -4.74%
28 | COc1ccc(CCNC(=O)CN2C(=O)NC3(CCCCC3C)C2=O)cc1 (stereo unspecified) | 3.33% | 66.3% (active) | 66.7% (active) | -17%
29 | O=C1C=C(c2ccccc2)OC2(CCCC2)O1 | 19.8% | 67.3% (active) | 61.2% (active) | -4.15%
30 | O=C(Nc1ccc(N2CCN(C(=O)c3ccco3)CC2)cc1)c1ccc2c(c1)OCO2 | 23.4% | 48.3% (active) | 50.7% (active) | 60.5% (active)
31 | Cc1nn(CC(=O)Nc2ccc(N3CCOCC3)cc2)c(C)c1Cl | -2.18% | 44.3% (active) | 29.8% | -1.64%
32 | O=C(NCc1cccnc1)c1ccc(NC(=O)c2ccc(Br)cc2)cc1 | 70.9% (active) | 75.9% (active) | 91.9% (active) | 18.5%
33 | CCOC(=O)CCCc1ccc(/C(C)=N/NC(N)=S)cc1 | 21.6% | 62.4% (active) | 68.6% (active) | 26.4%
34 | Cc1ccc(OCc2nnc(SCC(=O)Nc3ccc4c(c3)OCCO4)n2Cc2ccco2)cc1 | 6.71% | 45.5% (active) | 41.2% | 1.35%
35 | CCOCC(=O)Nc1ccc([N+](=O)[O-])cc1C | 9% | 59.1% (active) | 57.7% (active) | 4.94%
36 | Cc1cc(C)c(C(N)=O)c(Nc2cccc3ccccc23)n1 | 1.09% | 2% | 22.7% | -17.9%
37 | O=C(COc1ccc(F)c(Cl)c1)Nc1ccc(N2CCOCC2)cc1 | 3.59% | 36% | 39% | 3.92%
38 | COc1ccc(CCNC(=O)COC(=O)c2cc(Cl)nc(Cl)c2)cc1 | 3.74% | 47.4% (active) | 51.4% (active) | -2.65%
39 | COc1ccc(CC(=O)Nc2ccncc2Cl)cc1 | 7.9% | 57.3% (active) | 49.8% (active) | 43% (active)
40 | CCCc1cc(=O)oc2cc(OCC(=O)NCCc3c[nH]c4ccc(OC)cc34)ccc12 | 6.12% | 28.9% | 40.4% | -23.9%
41 | O=C(Nc1cccc(NC(=O)c2ccc([N+](=O)[O-])o2)c1)c1ccco1 | 23.5% | 69% (active) | 70.5% (active) | -8.09%
42 | COc1ccc(C(=O)C(C)Oc2cccc(NC(=O)c3cccc([N+](=O)[O-])c3)c2)cc1 (stereo unspecified) | 1.27% | 35.4% | 44.1% (active) | -5.28%
43 | O=C(CSc1ncnc2c1cnn2Cc1ccccc1)Nc1ccc2c(c1)OCCO2 | 2.88% | 61.3% (active) | 54% (active) | 2.68%
44 | COC(=O)c1ccc(NC(=O)CN2CCN(c3ccc(Cl)cc3)CC2)cc1 | -0.66% | 52.3% (active) | 45.8% (active) | 2.51%
45 | O=C(COc1ccc(S(=O)(=O)N2CCCC2)cc1Cl)NCc1ccc2c(c1)OCO2 | 26.1% | 34% | 32.6% | 2.14%
46 | CC(=O)N[C@@H](Cc1c[nH]c2ccccc12)C(=O)OCC(=O)Nc1ccc2c(c1)OCO2 | -1.82% | 53.1% (active) | 56.8% (active) | -4.65%
47 | CC[C@@H](C(=O)[C@@H](C)[C@@H](O)[C@H](C)[C@@H]1O[C@@H]([C@@H](CC)C(=O)O)CC[C@@H]1C)[C@H]1O[C@]2(C=C[C@@H](O)[C@]3(CC[C@@](C)([C@H]4CC[C@](O)(CC)[C@H](C)O4)O3)O2)[C@H](C)C[C@@H]1C | 87% (active) | 103% (active) | 92.7% (active) | 92.3% (active)
48 | Cc1cc2oc(=O)cc(-c3ccccc3)c2c(C)c1-c1ccc(C#N)cc1 | 4.09% | 69% (active) | 62.7% (active) | 13.8%
49 | Cc1ccc(NC(=O)CSc2nnc([C@@H]3CCCN3C(=O)OC(C)(C)C)o2)c(C)c1 | 13.8% | 58% (active) | 54.5% (active) | -1.31%
